Structures are written as SMILES. Where “and” joins values, the source holds several entries; their conditions need not be identical. Equal entries are not always repeated. Screen size: about 420,000 compounds; about 64,000 (15%) were called active. Another 27% or so got no clear call; they are omitted. Calls follow the shape of the dose curve; as a rule, active = well fitted inhibition curve with a large enough effect; inconclusive = small, poorly fitted or top-dose-only effect; inactive = flat fitted curve, though single readings scatter. Not all results are given here. Where a call stands in place of a potency, no number is given.
Potency is read from the fitted curve at half-maximal effect.

The assay can be described thus: qHTS for Inhibitors of human tyrosyl-DNA phosphodiesterase 1 (TDP1): qHTS in cells in absence of CPT. Also: nearly all actives have a fitted effect of over 55% in size. As to conditions: DT40 Tdp1-/- hTDP1 cells, no CPT, ATP luminescence, 48 h; activity change, negative = growth inhibition: at 46.2 µM (top of the series). In a few lines: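 Camptothecin absent (DMSO only). Human TDP1-complemented DT40 knockout cells, 400 cells/well, 37 °C for minimum 48 hr; ATP measured via CellTiter-Glo, 30 min dark incubation, luminescence.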
Background: In qHTS, concentration-response curves come from the screen itself.
For the compound `O=C1CC(N2CCN(c3ccc(F)cc3)CC2)C(=O)N1c1ccccc1` (stereo not given), the Potency entry is “inactive”.
Take `CC1CCCN(C(=O)c2cc(-c3ccco3)nc3ccccc23)C1` (stereo not given): the Potency result is “inactive”.
As to `CCCC(NS(=O)(=O)c1ccc(OC)cc1)C(=O)O` (stereo not given), the Potency result was “inactive”.
On to `CN(C)c1ccc(CSc2ccccc2)cc1`, for which the Potency result is “inactive”.
`CC(C)(C)CC(=O)Nc1nnc(SCC(=O)NCc2cccs2)s1`: the Potency result was “inactive”.
The result for `O=S(=O)(N1CCOCC1)N1CCN(c2ccccc2F)CC1` reads “inactive”; that for `O=S1(=O)CC(N2CCN(CCO)CC2)CN1Cc1cn(Cc2cccc(Cl)c2)nn1` (stereo not given), “inactive”.
Consider `N#CCCN(CCC#N)c1nnc(-c2ccccc2)s1`, for which the Potency result was “inactive”.
Take `CC(CNS(=O)(=O)c1ccc(Br)cc1)CN(C)C` (stereo not given): the Potency result was “inactive”.
The same measure for `OC1CSc2nc3ccccc3n2C1` (stereo not given): “inactive”; for `Cc1ccc(C)c(-n2ccnc2SCC(N)=O)c1`: “inactive”.
The result for `Cc1noc(C)c1-c1cc(NCc2cccnc2)ncn1` reads “inactive”; that for `Cc1cccc(C)c1NC(=O)CNC(=O)c1c(C)nn(-c2ccccc2)c1C`, “inactive”; that for `O=C(O)c1cc(Cl)c(Cl)cc1C(=O)Nc1cccc2ncccc12`, “inactive”.
On to `Cc1ccc(CCNC(=O)c2ccc3c(c2)N(Cc2cc(C)ccc2C)C(=O)c2ccccc2S3=O)cc1` (stereo not given), for which the Potency was 11.6 µM (active).
`CCN1CCCC1CNC(=O)Cn1cnc2ccc(S(=O)(=O)N3CCC(C)CC3)cc2c1=O` (stereo not given): the Potency result is “inactive”.
The result for `COc1c(O)cccc1-c1nnn(CCC(=O)OCC(=O)c2ccccc2)n1` reads “inactive”.
With `c1ccc(CCC2=NCCn3cccc32)cc1`, the Potency result is “inactive”.
For the compound `C(#CCN1CCOCC1)CCCN1CCOCC1`, the Potency entry is “inactive”.
Turning to `Cc1ccccc1-c1nc(NC(C)C)nc2cc(-c3ccccc3)sc12`, the Potency is 20.6 µM (active).
As for `CCc1ccccc1NC(=O)Cc1cn(C)c2ccccc12`, the Potency entry was “inactive”.
The same measure for `O=C(O)CCn1c(SCc2cc(=O)n3ccccc3n2)nc2ccsc2c1=O`: “inactive”; for `COc1ccccc1C(=O)Nc1ccnn1C1CCN(Cc2cnn(C)c2)CC1`: “inactive”.
The result for `COc1cc(C)c(Cl)cc1S(=O)(=O)n1ccnc1` reads “inactive”; that for `Cc1nn(Cc2ccccc2)c(C)c1C(=O)N1CCN(CC(=O)Nc2ccccc2Cl)CC1`, 23.1 µM (active).
The result for `Cc1nnc(SCC(=O)NCCOc2ccc(Cl)cc2)n1-c1ccccc1` reads “inactive”; that for `CCCCC(O)C1=C[N+](=O)CC=C1` (stereo not given), “inactive”.
Turning to `Cc1ccc(-n2ncc3c2CC(C)(C)CC3NC(=O)Cc2c(C)noc2C)cc1` (stereo not given), the Potency was 23.1 µM (active).
The same measure for `CCCc1nc(-c2cc3cc(C)ccc3[nH]c2=O)no1`: “inactive”; for `CCCNC(=O)C1CCN(c2nc3ccc(C)cc3[nH]2)CC1`: “inactive”.
Regarding `COc1ccc(C)cc1NC(=S)Nc1ccccc1SC`, the Potency entry was “inactive”.
Regarding `O=C(COC(=O)c1ccc(F)cc1)NCC1COc2ccccc2O1` (stereo not given), the Potency entry was “inactive”.
Consider `CCCC(=O)NC(Nc1ccccc1OC)C(Cl)(Cl)Cl` (stereo not given), for which the Potency result is “inactive”.
With `CCOC(=O)c1cc2cc(C)ccc2[nH]1`, the Potency result is “inactive”.
On to `COc1cccc(NC(=O)NCCN2CCCCC2)c1`, for which the Potency entry is “inactive”.
The same measure for `CCN(CC)CCCN=Cc1c(O)n(-c2ccc(C)cc2)c(=O)c2ccccc12`: “inactive”.
The result for `Cc1ccc(-n2c(SCC(=O)c3ccccc3)nc3c([nH]c4ccccc43)c2=O)cc1` reads 3.66 µM (active); that for `COc1ccc(-c2c3c(=O)n(C)c(=O)n(C)c3cn2NC(C)=O)cc1`, “inactive”; that for `O=C(O)c1ccccc1/C=N/Nc1ccc(S(=O)(=O)Nc2ccc(Cl)cc2)cc1[N+](=O)[O-]`, “inactive”.
As for `COc1ccc(C(=O)Nc2ccnn2C2CCN(Cc3ccncc3)CC2)cc1`, the Potency entry is “inactive”.
The result for `CCOc1ccc(Cn2nnc(C(=O)NCc3ccccc3)c2N)cc1` reads “inactive”.
Consider `COc1ccc(OC)c(-n2cc3c(=O)n(C)c(=O)n(C)c3c2)c1`, for which the Potency is 14.6 µM (active).
Consider `COc1ccccc1Cn1c(=S)[nH]c2cc(C(=O)N3CCN(C)CC3)ccc2c1=O`, for which the Potency entry was “inactive”.
The result for `CC(C)(C)OC(=O)C[C@@H]1C/C=C\C[C@@H](CC(=O)N[C@H](CO)Cc2ccccc2)C(=O)NC[C@@H](c2ccccc2)OC1=O` reads 20.6 µM (active); that for `O=c1nc(N/N=C/c2ccco2)cn[nH]1`, “inactive”; that for `O=S(=O)(NCCS(=O)(=O)N1CCN(c2ccccc2)CC1)c1ccc(F)cc1`, “inactive”.
In the case of `Cc1ccc(-c2nnc3ccc(SCC(N)=O)nn23)cc1`, the Potency result was “inactive”.
With `CCN(CC(=O)Nc1ccc(S(=O)(=O)N2CCCC2)cc1)CC(=O)Nc1cccc(OC)c1`, the Potency entry was “inactive”.
`CCNC(=O)N1CCN(S(=O)(=O)c2ccc3c(c2)OCCCO3)CC1`: the Potency result is “inactive”.
In the case of `Cc1cc(-n2cnc(-c3cn(C)nc3C)n2)no1`, the Potency result was “inactive”.
`C=CCn1c(SCC(=O)Nc2ccc(NC(C)=O)cc2)nc2sc(C)c(C)c2c1=O`: the Potency result was “inactive”.
As for `COc1ccc(OC)c(CNC(=O)C2CCCN(c3nc4ccccc4o3)C2)c1` (stereo not given), the Potency result is “inactive”.
The same measure for `O=C(Nc1ccc(F)cc1)C1CCCN(S(=O)(=O)c2ccc(-n3cnnn3)cc2)C1` (stereo not given): “inactive”; for `Cc1cc(C)cc(CN2CCc3nnc(C(NS(C)(=O)=O)C(C)C)n3CC2)c1` (stereo not given): “inactive”; for `O=C(Nc1ccccc1)c1ccc2nsnc2c1`: “inactive”.
Regarding `O=C(O)Cc1sc(-c2ccccc2)nc1-c1cccs1`, the Potency result was “inactive”.
The result for `COc1ccc(C2NC(=O)N(C)C3=C2C(=O)N(c2ccc(C(=O)O)cc2)C3)cc1` (stereo not given) reads “inactive”.
The same measure for `CCn1c2c(c(=O)n3ncc(C(=O)N4CCN(c5ccccc5)CC4)c13)CN(Cc1ccc(OC)cc1)CC2`: 16.4 µM (active).
The result for `CCN(C(=O)COC(=O)/C=C/c1nc2ccccc2s1)C1CCS(=O)(=O)C1` (stereo not given) reads “inactive”; that for `Cc1ccc(CN2CCN(Cc3cn(C)nc3-c3ccccc3)CC2CCO)o1` (stereo not given), “inactive”.
For `CCN(CCCNC(=O)c1cc(Nc2ccc(OC)cc2)nc2ccccc12)c1cccc(C)c1`, the Potency was 20.6 µM (active).
The result for `CC(C)OCCCn1c(SCC(=O)c2ccccc2)nc2c(sc3ccccc32)c1=O` reads “inactive”.
On to `CCCCN1CCNC1=S`, for which the Potency entry is “inactive”.
On to `CC1(c2cccc([N+](=O)[O-])c2)CC(C)(C)N(C(=O)c2ccccc2)c2ccccc21` (stereo not given), for which the Potency is 18.4 µM (active).
The same measure for `CCCCOc1ccc(Cl)cc1CSc1nncn1N`: “inactive”.
As to `CCOc1ccc(CNCCSc2nnnn2C)cc1`, the Potency result is “inactive”.
Turning to `Cc1nn(Cc2ccc(F)cc2)c(C)c1NC(=O)c1noc2c1CCc1ccccc1-2`, the Potency was 18.4 µM (active) and 16.4 µM (active).
On to `O=C(O)c1ccn(COc2ccc(Br)cc2)n1`, for which the Potency entry was “inactive”.
The same measure for `CCc1ccc(CN(C)C(C)C(=O)Nc2ccc(S(=O)(=O)N3CCCC3)cc2)cc1` (stereo not given): 16.4 µM (active).
`CCSc1nc2sc3c(c2c(=O)n1-c1ccc(C)cc1)CCN(C)C3`: the Potency is 7.31 µM (active).
The same measure for `CCN(CC)c1ccc(/C=N/Nc2nc(C)cc(C)n2)c(O)c1`: 3.26 µM (active); for `CCN(CC)Cc1c(C(=O)OC)nnn1-c1nonc1N`: “inactive”; for `COc1cccc(NC(=O)c2csnn2)c1`: “inactive”.
Consider `CC(C)Cc1nn2c(=O)cc(O)nc2s1`, for which the Potency result was “inactive”.
The result for `CCc1ccc(-c2nnn(Cc3nn[nH]n3)n2)cc1` reads “inactive”.
The result for `OC(Cc1ccc2ccccc2n1)c1ccc(Cl)c(Cl)c1` (stereo not given) reads “inactive”.
The same measure for `COc1ccc(NC(=O)c2cnc(NS(=O)(=O)c3ccccc3)nc2)cc1`: “inactive”.
As for `O=C(Nc1ccc(Cl)cc1)C1c2cccc[n+]2CC(=O)N1Cc1ccc2c(c1)OCO2` (stereo not given), the Potency was 1.03 µM (active).
In the case of `COc1ccc(C)cc1-n1nnnc1SCc1nc2ccccc2c(=O)[nH]1`, the Potency was 9.2 µM (active).
The same measure for `Cc1cc(=O)oc(C)c1C(=O)NCc1ccc(F)cc1`: “inactive”.
Turning to `COc1ccc2[nH]cc(CCN3C(=O)c4ccc(C(=O)O)cc4C3=O)c2c1`, the Potency entry was “inactive”.
The result for `Cc1cc(C)c(NC(=O)Cn2c(SCC(=O)NCc3ccccc3)nc3ccccc32)c(C)c1` reads 18.4 µM (active); that for `Cc1cc(NC(=O)CCC(=O)N(c2ccccc2)C(C(=O)NC2CCCC2)c2ccncc2)no1` (stereo not given), “inactive”; that for `CNC(=S)NNC(=O)c1sccc1OCc1ccccc1`, “inactive”.
The same measure for `O=C(O)c1ccccc1NC(=S)NC(NC(=O)c1ccccc1[N+](=O)[O-])C(Cl)(Cl)Cl` (stereo not given): “inactive”.
The result for `CCCCCOc1ccc(CSC2=NCCN2)cc1[N+](=O)[O-]` reads 23.1 µM (active); that for `Cn1cc(S(=O)(=O)N2CCN(c3ccc(F)cc3)CC2)c(=O)n(C)c1=O`, “inactive”; that for `c1nc(COc2nsnc2N2CCOCC2)cs1`, “inactive”.
`CCOc1ccccc1NC(=O)CCN1CCN(S(=O)(=O)c2ccc(OC)cc2)CC1`: the Potency entry was “inactive”.
The result for `CCCCn1c(N)c(N(CC(C)C)C(=O)c2ccc(Br)o2)c(=O)[nH]c1=O` reads “inactive”.
The same measure for `O=C1c2ccccc2C(=O)c2c1cccc2N1CCN(Cc2ccccc2)CC1`: 18.4 µM (active); for `C=CCn1c(CCNC(=O)c2cccs2)n[nH]c1=S`: “inactive”; for `NC(=O)C1CCN(C(=O)c2ccc(F)c(S(=O)(=O)N3CCOCC3)c2)CC1`: “inactive”.
The same measure for `CCn1c(SCC(=O)Nc2ccc(S(=O)(=O)Nc3onc(C)c3C)cc2)nnc1-c1ccccc1`: “inactive”; for `COCCNC(=O)CSc1nc2c(n1-c1ccccc1)CCCC2`: “inactive”; for `O=C(CNC(=O)c1n[nH]c2ccccc12)Nc1cc(Cl)ccc1Cl`: “inactive”.
Consider `Cc1nc2c(ncn2-c2ccccc2)c(=O)n1NC(=O)CN1CCCC1`, for which the Potency entry was “inactive”.
The result for `Cc1ccc2c(c1)c1ncnc(N3CCc4ccccc4C3)c1n2C` reads 20.6 µM (active); that for `CCc1cc2c(N3CCN(c4nnc(CC)s4)CC3)ncnc2s1`, 8.2 µM (active); that for `Cn1c(SCC(=O)Nc2nccs2)nnc1-c1cccnc1`, “inactive”.
The result for `CCOc1cc(C)c(Cl)cc1S(=O)(=O)n1nnc2ccccc21` reads “inactive”.
The same measure for `CC(C)C(NC(=O)c1ccc(Cl)cc1)C(=O)O` (stereo not given): “inactive”.
For `CSc1nc(Nc2ccc(F)cc2)cc(-c2ccccc2)n1`, the Potency is 23.1 µM (active).
As to `CCc1c(C)n([O-])c2c([n+]1=O)CCCCC2`, the Potency entry was “inactive”.
On to `N#Cc1ccc(S(=O)(=O)NCC(=O)OCC(=O)NCCc2ccccc2)cc1`, for which the Potency entry was “inactive”.
The result for `Cc1cc(NC(=O)CCC(=O)N(Cc2ccccc2)C(C(=O)NC2CCCC2)c2ccc(C)o2)no1` (stereo not given) reads “inactive”.
The result for `COc1cc(CNCc2cccs2)cc(Br)c1OC` reads “inactive”; that for `O=C(NCCc1ccc(F)cc1)c1n[nH]c2ccccc12`, “inactive”.
The same measure for `CN(Cc1nc(-c2cnccn2)no1)Cc1n[nH]c2c1CCCCC2`: “inactive”.
Turning to `CCC1(C)Cc2c(sc3[nH]c(=S)n(Cc4ccccc4)c(=O)c23)CO1` (stereo not given), the Potency is 18.4 µM (active).

These data come from PubChem BioAssay AID686978 (National Center for Advancing Translational Sciences (NCATS), 2013).
